# Test results reported in PubChem BioAssay.
# A number with no mark means an inactive call. Calls of active or inactive are those of the source.
# Assay: fission yeast growth modulation, primary screen, strain 972, OD600, 24 h, no modulator (AID 1090);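 note: basal condition with compound alone and no growth modifier present; test concentration not given here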
# Settings: S. pombe 972 growth, higher = more signal, called active from +8 up or from −8 down
row,SMILES,z-score
1,CCOC(=O)C1=CCC(c2ccc(C)cc2)N(S(=O)(=O)c2ccc(C)cc2)C1 (centres undefined),1.59
2,CN(C)CCCNC(=O)[C@@]1(c2ccc([N+](=O)[O-])cc2)CC(=O)N(C2CCCCC2)[C@@H]1c1ccc(CO)cc1,-8.13 (active)
3,CC(=O)N1Cc2ccccc2C[C@@]2(COC(c3ccc(OCCCO)cc3)=N2)C1=O,-0.737
4,COCCOC(=O)N1C(=O)[C@@]2(c3cc(C#CC4=CCCCC4)ccc31)[C@H](C(=O)Nc1nc3ccccc3s1)[C@H]1C(=O)O[C@H](c3ccccc3)[C@H](c3ccccc3)N1[C@@H]2c1ccc(OCCO)cc1,1.97
5,C=CC[C@]1(C(=O)N2CCCCC2)N=C(c2ccc(OCCCO)cc2)O[C@H]1c1ccccc1,-5.54
6,O=C1NCC(=O)N2[C@@H]1C[C@@H](C(=O)O)[C@H]2c1cccc(OCCO)c1,-14.2 (active)
7,O=C1O[C@H](c2ccccc2)[C@H](c2ccccc2)N2[C@H]1[C@@H](C(=O)O)[C@]1(C(=O)Nc3ccc(C#CCCO)cc31)[C@H]2c1ccc(O)cc1,-0.228
8,C=CCOC(=O)[C@H]1[C@@H]2C(=O)O[C@@H](c3ccccc3)[C@@H](c3ccccc3)N2[C@@H](c2ccc(OCCOC(=O)[C@@H]3C[C@@H]4C(=O)N[C@@H](CCCCN(C)C)C(=O)N4[C@@H]3c3ccc(O)cc3)cc2)[C@]12C(=O)Nc1ccc(I)cc12,-1.09
9,CC(C)(C)OC(=O)CC[C@]12N=C(c3ccc(OCCCO)cc3)O[C@H]1c1ccccc1N(CCS(=O)(=O)c1ccccc1)C2=O,1.65
10,CN(C)C(=O)[C@@]1(Cc2ccccc2CN=[N+]=[N-])N=C(c2ccc(OCCCO)cc2)O[C@H]1c1ccccc1,0.0586
11,COc1cc2c(cc1OC)CN(C(=O)[C@H]1[C@@H]3C(=O)O[C@@H](c4ccccc4)[C@@H](c4ccccc4)N3[C@@H](c3ccc(O)cc3)[C@]13C(=O)Nc1ccc(C#CC4=CCCCC4)cc13)CC2,-2.16
12,CN1C(=O)C2C=CC(C(O)c3cc(C(F)(F)F)cc(C(F)(F)F)c3)N(N3CCCCC3)C2C1=O (centres undefined),0.763
13,COCC(=C=CC[C@H](O)c1ccccc1OCCO)C[C@H](O)c1cc(Cl)cc(Cl)c1O,-20.3 (active)
14,CCCN1C(=O)[C@]2(CCS(=O)(=O)c3ccccc3)N=C(c3ccc(OCCCO)cc3)O[C@@H]2c2ccccc21,-0.0812
15,COc1cc2c(cc1OC)CN(C(=O)[C@H]1[C@@H]3C(=O)O[C@@H](c4ccccc4)[C@@H](c4ccccc4)N3[C@@H](c3ccc(O)cc3)[C@]13C(=O)Nc1ccc(C#CCNC(N)=O)cc13)CC2,-0.363
16,CN(C)CCCNC(=O)[C@@]1(C)c2ccccc2C(=O)N(Cc2cc(F)cc(C(F)(F)F)c2)[C@H]1c1ccc(CO)cc1,-2.05
17,O=C1C2C=CC(C(O)C3CCCCC3)N(Nc3ccc([N+](=O)[O-])cc3)C2C(=O)N1c1ccccc1 (centres undefined),0.341
18,O=C1OCCC/C=C\[C@H]2OC34C=CCN(c5ccc6ccccc6c5)C(=O)[C@H]3N(CCCCCCO)C(=O)[C@@H]4C12 (some centres undefined),-1.15
19,COCCOC(=O)N1C(=O)[C@@]2(c3cc(C#CCNC(N)=O)ccc31)[C@H](C(=O)NC[C@H](O)c1ccccc1)[C@H]1C(=O)O[C@H](c3ccccc3)[C@H](c3ccccc3)N1[C@@H]2c1ccccc1OCCO,1.11
20,CC(C)(C)OC(=O)CC[C@@]12N=C(c3ccc(OCCCO)cc3)O[C@@H]1c1ccccc1N(CCS(=O)(=O)c1ccccc1)C2=O,0.326
21,COC(=O)[C@@]1(Cc2ccc(F)cc2)[C@H]2c3cc(C(=O)N4CCCC4)n(Cc4cc(C)n(C)n4)c3C[C@H]2CN1C(=O)c1ccccc1,-0.292
22,COC(=O)c1c(CC[C@@H](CO)NC(=O)N2CCC[C@H]2Cn2cc(-c3ccccn3)nn2)oc(C(C)=O)c1C(=O)OC,0.195
23,CCOC(=O)[C@H]1CC=C2CC1C(=O)N1CCC[C@@H]1[C@@H]2O[Si](C)(C)C(C)(C)C (some centres undefined),-21.2 (active)
24,C=CCC(OC(C)=O)[C@@H]1[C@@H](N(Cc2ccc(-c3ccccc3)cc2)C(=O)Cc2ccc(F)cc2)c2cc(OCCCO)ccc2N1C(=O)c1ccc(-c2ccccc2)cc1 (some centres undefined),-0.379
